Data: PubChem BioAssay (Tox21)
Records with an inconclusive call do not appear. A call without a number means that no potency is given here. Calls of active or inactive are those of the source. Unless noted, calls come from the whole dose curve; as a rule, active = well fitted curve in the direction sought with a large enough effect in the repeat runs; inconclusive = weak or mixed curves; inactive = no such curve, though single readings can be large; an effect the other way counts as inactive or inconclusive.

Assays:
[1] = molecular target: Aryl hydrocarbon receptor (Homo sapiens) (UniProt P35869); assay: qHTS assay to identify small molecule that activate the aryl hydrocarbon receptor (AhR) signaling pathway (AID 743085); note: nearly all actives have a fitted effect of over 15% in size; note: potency is the fitted concentration of half-maximal effect;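 for activation: HG2L7.5c1 human HepG2 liver cells with stably integrated DRE-driven firefly reporter; series mostly up to about 70 µM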
Chain of Aryl hydrocarbon receptor (Homo sapiens) (P35869 whole entry, looked up): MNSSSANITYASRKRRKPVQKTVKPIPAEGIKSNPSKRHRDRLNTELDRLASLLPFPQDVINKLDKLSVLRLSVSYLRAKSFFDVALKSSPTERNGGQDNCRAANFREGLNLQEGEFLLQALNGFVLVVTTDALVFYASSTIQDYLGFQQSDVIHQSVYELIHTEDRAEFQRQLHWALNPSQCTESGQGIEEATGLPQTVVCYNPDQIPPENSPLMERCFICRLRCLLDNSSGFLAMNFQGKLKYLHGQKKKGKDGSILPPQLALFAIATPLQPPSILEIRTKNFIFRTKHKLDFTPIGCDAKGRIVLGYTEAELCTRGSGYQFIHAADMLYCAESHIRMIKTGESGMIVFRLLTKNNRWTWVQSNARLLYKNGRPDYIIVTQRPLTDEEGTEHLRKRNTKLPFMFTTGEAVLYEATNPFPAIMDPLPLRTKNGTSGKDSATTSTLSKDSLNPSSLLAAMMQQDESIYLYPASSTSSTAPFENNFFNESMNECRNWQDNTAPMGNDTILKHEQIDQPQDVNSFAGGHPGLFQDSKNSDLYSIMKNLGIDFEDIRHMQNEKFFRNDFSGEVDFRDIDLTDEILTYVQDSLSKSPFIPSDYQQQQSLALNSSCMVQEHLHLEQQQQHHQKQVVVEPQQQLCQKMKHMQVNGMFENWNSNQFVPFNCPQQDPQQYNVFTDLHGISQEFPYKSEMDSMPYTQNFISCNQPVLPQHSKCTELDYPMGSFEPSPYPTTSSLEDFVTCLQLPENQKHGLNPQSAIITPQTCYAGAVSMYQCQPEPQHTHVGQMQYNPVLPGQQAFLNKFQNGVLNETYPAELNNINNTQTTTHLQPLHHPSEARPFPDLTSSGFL
Summary of the method: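 AhR agonist activity is inferred from enhanced light output of a DRE-controlled firefly luciferase reporter in HepG2 cells, measured with ONE-Glo following 24 h treatment at 37C.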

[2] = molecular target: Peroxisome proliferator-activated receptor gamma (Homo sapiens) (UniProt P37231); assay: qHTS assay to identify small molecule agonists of the peroxisome proliferator-activated receptor gamma (PPARg) signaling pathway (AID 743094; active = well fitted activation curve with a large enough effect in the signal ratio in the repeat runs, not every such curve was filed as active; the % refers to the signal ratio; note: potency is the fitted concentration of half-maximal effect)
Chain of Peroxisome proliferator-activated receptor gamma (Homo sapiens) (P37231 whole entry, looked up): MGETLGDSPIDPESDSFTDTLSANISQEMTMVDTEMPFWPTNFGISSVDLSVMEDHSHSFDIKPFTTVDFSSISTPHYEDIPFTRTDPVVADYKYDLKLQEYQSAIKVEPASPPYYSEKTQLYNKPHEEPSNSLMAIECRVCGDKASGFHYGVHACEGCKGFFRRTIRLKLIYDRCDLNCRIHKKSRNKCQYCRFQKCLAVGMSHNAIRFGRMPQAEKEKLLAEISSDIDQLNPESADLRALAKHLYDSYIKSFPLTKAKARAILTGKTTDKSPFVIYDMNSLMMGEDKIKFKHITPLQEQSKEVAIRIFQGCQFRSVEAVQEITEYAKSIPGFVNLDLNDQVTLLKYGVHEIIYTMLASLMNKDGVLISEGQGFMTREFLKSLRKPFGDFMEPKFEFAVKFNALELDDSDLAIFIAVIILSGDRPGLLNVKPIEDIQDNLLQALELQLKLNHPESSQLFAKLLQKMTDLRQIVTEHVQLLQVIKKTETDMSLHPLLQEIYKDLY
Summary of the method: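 Cells from the PPARg UAS-bla HEK293H line are plated and incubated 5 h at 37C. Compounds in DMSO are pinned in and left 17 h at 37C. LiveBLAzer B/G substrate is then added for 1 h at room temperature before fluorescence is measured.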

[3] = molecular target: Peroxisome proliferator-activated receptor gamma (Homo sapiens) (UniProt P37231); assay: qHTS assay to identify small molecule antagonists of the peroxisome proliferator-activated receptor gamma (PPARg) signaling pathway (AID 743191; calls by dose curve; note: series mostly up to about 63 µM; nearly all actives have a fitted effect of over 30% in size)
Summary of the method: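 GeneBLAzer PPARg UAS-bla HEK293H cells, 5 h post-plating, exposed to compounds 17 h at 37C. LiveBLAzer B/G FRET substrate added for 1 h at room temperature; beta-lactamase reporter read by fluorescence intensity.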

[4] = qHTS assay for small molecule agonists of the antioxidant response element (ARE) signaling pathway - cell viability counter screen (AID 743203; calls by dose curve; note: nearly all actives have a fitted effect of over 55% in size; note: potency is the fitted concentration of half-maximal effect)
Summary of the method: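 Cytotoxicity was tested in parallel with the ARE reporter screen. ARE-bla HepG2 cells were exposed to compounds for 16 hrs, and viability was taken from CellTiter-Glo luminescence.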

[5] = qHTS assay for small molecule activators of the heat shock response signaling pathway - cell viability counter screen (AID 743209); note: nearly all actives have a fitted effect of over 50% in size
Summary of the method: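 Cytotoxicity counter screen run in parallel with the HSE beta-lactamase reporter, using the same wells. HeLa HSE-bla cells received compound for 5 h at 37 C; ATP-based CellTiter-Glo luminescence was measured after 30 min at room temperature.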

[6] = molecular target: Peroxisome proliferator-activated receptor delta (Homo sapiens) (UniProt Q03181); assay: qHTS assay to identify small molecule agonists of the peroxisome proliferator-activated receptor delta (PPARd) signaling pathway (AID 743212; calls by dose curve; note: potency is the fitted concentration of half-maximal effect)
Chain of Peroxisome proliferator-activated receptor delta (Homo sapiens) (Q03181 whole entry, looked up): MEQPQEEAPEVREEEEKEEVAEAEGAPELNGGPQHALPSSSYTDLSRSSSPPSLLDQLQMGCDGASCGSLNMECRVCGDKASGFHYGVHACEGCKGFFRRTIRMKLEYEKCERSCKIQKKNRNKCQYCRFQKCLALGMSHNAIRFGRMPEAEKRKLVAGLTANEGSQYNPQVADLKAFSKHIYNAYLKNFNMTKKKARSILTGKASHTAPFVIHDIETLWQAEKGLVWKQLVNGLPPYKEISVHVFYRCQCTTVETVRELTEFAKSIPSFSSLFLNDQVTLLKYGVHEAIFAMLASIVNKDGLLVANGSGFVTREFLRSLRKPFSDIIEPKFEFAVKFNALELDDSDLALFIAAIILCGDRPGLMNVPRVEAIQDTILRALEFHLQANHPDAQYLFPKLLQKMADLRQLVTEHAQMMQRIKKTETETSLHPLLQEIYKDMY
Summary of the method: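 Read-out: beta-lactamase FRET fluorescence after 2 h room-temperature incubation with LiveBLAzer B/G substrate. Cells were HEK293H carrying a UAS-bla reporter for PPARd, treated at 37 C with DMSO-dissolved compounds.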

[7] = molecular target: Peroxisome proliferator-activated receptor delta (Homo sapiens) (UniProt Q03181); assay: qHTS assay to identify small molecule antagonists of the peroxisome proliferator-activated receptor delta (PPARd) signaling pathway (AID 743215; active = well fitted inhibition curve with a large enough effect in the signal ratio in the repeat runs, not every such curve was filed as active; the % refers to the signal ratio;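 note: cells stimulated with agonist L165041 at 300 nM final during compound exposure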; note: potency is the fitted concentration of half-maximal effect)
Summary of the method: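 Cells: HEK293H with a UAS-driven beta-lactamase reporter responsive to PPARd. Compounds were co-added with L165041 (300 nM, final) and incubated 17 h at 37 C before a 2 h room-temperature FRET substrate step and fluorescence reading.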

[8] = molecular target: Bile acid receptor (Homo sapiens) (UniProt Q96RI1); assay: qHTS assay to identify small molecule antagonists of the farnesoid-X-receptor (FXR) signaling pathway (AID 743217; active = well fitted inhibition curve with a large enough effect in the signal ratio in the repeat runs, not every such curve was filed as active; the % refers to the signal ratio; note: potency is the fitted concentration of half-maximal effect)
Chain of Bile acid receptor (Homo sapiens) (Q96RI1 whole entry, looked up): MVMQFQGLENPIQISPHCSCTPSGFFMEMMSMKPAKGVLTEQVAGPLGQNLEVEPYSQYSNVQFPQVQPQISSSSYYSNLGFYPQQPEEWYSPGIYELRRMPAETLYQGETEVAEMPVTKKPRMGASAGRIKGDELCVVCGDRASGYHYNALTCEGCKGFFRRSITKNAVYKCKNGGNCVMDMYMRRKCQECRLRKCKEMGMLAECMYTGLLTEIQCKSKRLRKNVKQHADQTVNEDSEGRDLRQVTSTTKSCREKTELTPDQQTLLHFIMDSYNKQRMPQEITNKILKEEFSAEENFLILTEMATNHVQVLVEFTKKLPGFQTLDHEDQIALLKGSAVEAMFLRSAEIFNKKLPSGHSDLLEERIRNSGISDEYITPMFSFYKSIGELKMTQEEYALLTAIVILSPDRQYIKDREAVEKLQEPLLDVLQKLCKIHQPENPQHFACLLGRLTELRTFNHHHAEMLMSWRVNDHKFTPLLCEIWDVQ
Summary of the method: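 Cells carrying a UAS-driven beta-lactamase reporter (GeneBLAzer FXR-UAS-bla HEK 293T) were plated and rested 5 h at 37 °C. Compounds in DMSO were added alongside chenodeoxycholic acid agonist at 50 uM final and left 16 h at 37 °C before FRET substrate readout.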

[9] = qHTS assay to identify small molecule agonists of the farnesoid-X-receptor (FXR) signaling pathway - cell viability counter screen (AID 743218); note: nearly all actives have a fitted effect of over 45% in size; note: potency is the fitted concentration of half-maximal effect
Summary of the method: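 Cells were seeded, left 5 h at 37 C and 5% CO2, then dosed with compound in DMSO for 16 h. After the beta-lactamase FRET read, CellTiter-Glo was added and luminescence measured 30 min later.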

[10] = molecular target: Bile acid receptor (Homo sapiens) (UniProt Q96RI1); assay: qHTS assay to identify small molecule agonists of the farnesoid-X-receptor (FXR) signaling pathway (AID 743220; active = well fitted activation curve with a large enough effect in the signal ratio in the repeat runs, not every such curve was filed as active; the % refers to the signal ratio)
Summary of the method: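 FXR-UAS-bla HEK 293T cells carrying a UAS-driven beta-lactamase reporter were plated for 5 h at 37C/5% CO2, then exposed to DMSO-dissolved Tox21 10K compounds for 16 h at 37C. A LiveBLAzer B/G FRET substrate was loaded for 2 h at room temperature before fluorescence reading.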

[11] = qHTS assay to identify small molecule antagonists of the farnesoid-X-receptor (FXR) signaling pathway - cell viability counter screen (AID 743221; active = well fitted cell-killing curve with a large enough effect in the repeat runs, not every such curve was filed as active; note: nearly all actives have a fitted effect of over 50% in size; note: potency is the fitted concentration of half-maximal effect)
Summary of the method: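 After a 5 h settling period, FXR-bla HEK 293T cells receive compound and chenodeoxycholic acid (50 uM final) and incubate 16 h at 37 C; CellTiter-Glo luminescence, read after 30 min at room temperature, reports cell viability.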

[12] = molecular target: Vitamin D3 receptor (Homo sapiens) (UniProt P11473); assay: qHTS assay to identify small molecule agonists of the vitamin D receptor (VDR) signaling pathway (AID 743222; calls by dose curve)
Chain of Vitamin D3 receptor (Homo sapiens) (P11473 whole entry, looked up): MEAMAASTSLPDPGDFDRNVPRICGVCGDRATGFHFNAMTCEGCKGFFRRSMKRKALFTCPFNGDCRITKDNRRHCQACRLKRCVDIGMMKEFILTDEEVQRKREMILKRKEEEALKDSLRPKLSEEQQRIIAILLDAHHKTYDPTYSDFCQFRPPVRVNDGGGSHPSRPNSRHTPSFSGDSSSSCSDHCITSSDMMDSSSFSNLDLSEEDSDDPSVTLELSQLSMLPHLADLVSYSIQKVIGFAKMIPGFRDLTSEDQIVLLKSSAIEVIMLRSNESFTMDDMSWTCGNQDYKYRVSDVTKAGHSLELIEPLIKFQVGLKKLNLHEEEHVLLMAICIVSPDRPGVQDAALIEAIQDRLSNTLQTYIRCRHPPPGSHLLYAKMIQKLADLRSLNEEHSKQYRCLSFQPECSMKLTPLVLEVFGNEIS
Summary of the method: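 Cells carrying a VDR-driven beta-lactamase reporter are seeded at 2,000 per well and rested 4 h. Compounds in DMSO are added for 16 h at 37C, and FRET substrate fluorescence is measured after 2 h at room temperature.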

[13] = molecular target: Vitamin D3 receptor (Homo sapiens) (UniProt P11473); assay: qHTS assay to identify small molecule antagonists of the vitamin D receptor (VDR) signaling pathway (AID 743223; active = well fitted inhibition curve with a large enough effect in the signal ratio in the repeat runs, not every such curve was filed as active; the % refers to the signal ratio)
Summary of the method: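 Reporter line VDR-bla; stimulus 1alpha,25-(OH)2 vitamin D3, 3 nM final; compound co-addition, 16 h 37C/5% CO2; LiveBLAzer B/G substrate 2 h RT; fluorescence intensity.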

[14] = qHTS assay to identify small molecule that activate the aryl hydrocarbon receptor (AhR) signaling pathway - cell viability counter screen (AID 743086); note: nearly all actives have a fitted effect of over 45% in size; note: potency is the fitted concentration of half-maximal effect
Summary of the method: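 HepG2-AhR-luc (HG2L7.5c1) cells, 4000/well, treated 24 h at 37 C with compound; viability measured as CellTiter-Fluor fluorescence after 30 min in the same wells as the luciferase read.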

[15] = qHTS assay for small molecule activators of the heat shock response signaling pathway (AID 743210; active = well fitted activation curve with a large enough effect in the signal ratio in the repeat runs, with a control signal flat, not every such curve was filed as active; the % refers to the signal ratio;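 note: HeLa cells with beta-lactamase reporter driven by heat shock elements; series mostly up to about 63 µM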)
Summary of the method: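 Beta-lactamase reporter read-out: FRET substrate fluorescence after 2.5 h at RT, following 5 h compound treatment at 37 C of HeLa cells carrying HSE-driven bla reporter; quantitative HTS format.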

[16] = qHTS assay for small molecule agonists of the antioxidant response element (ARE) signaling pathway (AID 743202; active = well fitted activation curve with a large enough effect in the signal ratio in the repeat runs, not every such curve was filed as active; the % refers to the signal ratio)
Summary of the method: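 HepG2 ARE-bla reporter line, 2,000 cells/well; 5 h preincubation 37 C/5% CO2; compound (DMSO) 16 h 37 C; B/G FRET substrate 2 h RT; fluorescence intensity.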

[17] = qHTS assay to identify small molecule agonists of the peroxisome proliferator-activated receptor delta (PPARd) signaling pathway - cell viability counter screen (AID 743211); note: nearly all actives have a fitted effect of over 55% in size; note: potency is the fitted concentration of half-maximal effect
Summary of the method: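 qHTS cell viability: PPARd-bla HEK293H; 17 h cpd, 37C; CellTiter-Glo, luminescence at 30 min RT.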

[18] = qHTS assay to identify small molecule antagonists of the peroxisome proliferator-activated receptor gamma (PPARg) signaling pathway - cell viability counter screen (AID 743194); note: nearly all actives have a fitted effect of over 55% in size
Summary of the method: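 Cytotoxicity counter screen in PPARg-bla HEK293H cells, same wells as reporter assay. Compounds plus 50 nM rosiglitazone (final) for 17 h at 37 C, then viability read by CellTiter-Glo luminescence.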

[19] = qHTS assay to identify small molecule antagonists of the peroxisome proliferator-activated receptor delta (PPARd) signaling pathway - cell viability counter screen (AID 743213); note: nearly all actives have a fitted effect of over 50% in size; note: potency is the fitted concentration of half-maximal effect
Summary of the method: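 HEK293H PPARd UAS-bla cells, 5 h pre-incubation, compound + L165041 300 nM final, 17 h 37 C; B/G FRET substrate 2 h RT; then CellTiter-Glo 30 min RT, luminescence.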

[20] = qHTS assay to identify aromatase inhibitors - cell viability counter screen (AID 743084);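 note: cells stimulated with testosterone during compound exposure; nearly all actives have a fitted effect of over 55% in size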

SMILES	Potency [1]	Potency [2]	Potency [3]	Potency [4]	Potency [5]	Potency [6]	Potency [7]	Potency [8]	Potency [9]	Potency [10]	Potency [11]	Potency [12]	outcome [13]	Potency [14]	Potency [15]	Potency [16]	Potency [17]	Potency [18]	Potency [19]	Potency [20]
CN1C[C@H]2c3ccccc3Oc3ccc(Cl)cc3[C@@H]2C1	13.3 µM (active)	inactive	inactive	inactive	inactive	inactive	inactive	inactive	inactive	inactive	inactive	inactive	inactive							
CN(C)CCCN1c2ccccc2Sc2ccccc21	inactive	inactive			inactive	inactive		inactive	13.3 µM (active)	inactive		inactive		inactive	inactive					
CN1CCC(=C2c3ccccc3Sc3ccccc32)CC1	inactive	inactive	inactive		inactive	inactive	inactive	inactive		inactive		inactive	inactive		inactive	inactive	26.6 µM (active)			
O=C1CCCCCCCCCCCC(=O)OCCO1	inactive	inactive		inactive	inactive	inactive					inactive	inactive		inactive	inactive		inactive	inactive	inactive	
CCO[C@H](Cc1ccc(OCCc2ccc(OS(C)(=O)=O)cc2)cc1)C(=O)O		0.12 µM (active)		inactive		11.9 µM (active)	inactive		inactive		inactive	inactive			inactive			inactive	inactive	inactive
Cc1cccc(C)c1OCC(=O)N[C@@H](Cc1ccccc1)[C@@H](O)C[C@H](Cc1ccccc1)NC(=O)[C@H](C(C)C)N1CCCNC1=O	inactive			inactive	inactive		inactive					inactive	inactive	23.7 µM (active)					inactive	
Cc1cc(N)c2cc(NC(=O)Nc3ccc4nc(C)cc(N)c4c3)ccc2n1					inactive				inactive	inactive		inactive	inactive	inactive						inactive
Clc1ccc2c(c1)CCc1cccnc1C2=C1CCNCC1	inactive		inactive			inactive	29.8 µM (active)	29.8 µM (active)		inactive	29.8 µM (active)	inactive			inactive		26.6 µM (active)	inactive	15 µM (active)	
CCCCC/C=C\C/C=C\CCCCCCCC(=O)NC(C)c1ccccc1 (stereo not given)		inactive		inactive	inactive		inactive		inactive		inactive							inactive		inactive
Brc1c2ccccc2cc2ccccc12		49.5 µM (active)			inactive				inactive		inactive		inactive					inactive	inactive	inactive
CCCCCCCCCCCCCCCCCCOS(=O)(=O)O	inactive			61.1 µM (active)					34.7 µM (active)			inactive	inactive	inactive			49 µM (active)		54.9 µM (active)	
Nc1cc(C(=O)O)c(O)c(S(=O)(=O)O)c1	inactive	inactive		inactive	inactive				inactive		inactive	inactive		inactive	inactive				inactive	
